The source of these data is the antibiotic and cytotoxicity screens of Wong et al. (2023).

Structures are written as SMILES. In all, about 39,000 compounds went through this assay and about 3,300 (8.5%) were called active. Shown is part of a subset that was picked to be rich in actives.

The experiment deals with HepG2. The experiment in a line: cytotoxicity call (relative viability < 0.9). Conditions: 10 µM.
Turning to `C[C@@H]1CN([C@@H](C)CO)C(=O)Cc2cc(NC(=O)Nc3cccc4ccccc34)ccc2O[C@@H]1CN(C)Cc1ccc(Oc2ccccc2)cc1`, the cytotoxicity call is “inactive”.
Consider `C[C@@H]1CN([C@H](C)CO)C(=O)c2cccc(NC(=O)Nc3ccccc3)c2O[C@H]1CN(C)C(=O)Nc1ccc(C(F)(F)F)cc1`, for which the cytotoxicity call is “inactive”.
Next, `CC(=O)[C@@H](OC(=O)CS(C)(=O)=O)C(=O)NCc1ccccc1`: “inactive”; `Cc1ccc(S(=O)(=O)Nc2ccc3c(c2)C(=O)N([C@@H](C)CO)C[C@H](C)[C@H](CN(C)Cc2ccc(C(F)(F)F)cc2)OCCCC[C@@H](C)O3)cc1`: “inactive”.
For `C[C@@H]1CCCCO[C@@H](CN(C)S(=O)(=O)c2ccc(Cl)cc2)[C@@H](C)CN([C@@H](C)CO)C(=O)c2cc(NS(=O)(=O)c3ccccc3)ccc2O1`, the cytotoxicity call is “inactive”.
Next, `COc1ccc(CN(C)C[C@H]2OCCCC[C@@H](C)Oc3ccc(NC(=O)Nc4cccc5ccccc45)cc3C(=O)N([C@@H](C)CO)C[C@H]2C)cc1`: “active”; `COCCc1ccc(OCC(O)CNC(C)C)cc1.O=C(O)C(O)C(O)C(=O)O` (stereo unspecified): “inactive”; `CC(C)CC#Cc1cnc2c(c1)C(=O)N([C@@H](C)CO)C[C@H](C)[C@@H](CN(C)C(=O)CN1CCOCC1)O2`: “inactive”.
Next, `CO[C@H]1CN(C)C(=O)c2cc(NC(=O)C3CC3)ccc2OC[C@@H](C)N(C(=O)CN2CCOCC2)C[C@@H]1C`: “inactive”; `C[C@H]1CN([C@@H](C)CO)C(=O)c2cc(C#CCN(C)C)cnc2O[C@@H]1CN(C)S(=O)(=O)c1cn(C)cn1`: “inactive”; `C[C@H]1CN([C@@H](C)CO)S(=O)(=O)c2ccc(-c3ccncc3)cc2O[C@@H]1CN(C)Cc1ccc(Oc2ccccc2)cc1`: “inactive”.
As for `CCC(=O)Nc1ccc2c(c1)OC[C@H](C)N(C(=O)CN1CCOCC1)C[C@H](C)[C@@H](OC)CN(C)C2=O`, the cytotoxicity call is “inactive”.
Next, `C[C@H]1CN([C@@H](C)CO)C(=O)c2cc(NC(=O)C3CCCCC3)ccc2O[C@@H]1CN(C)Cc1ccc(C(F)(F)F)cc1`: “inactive”.
Regarding `Cc1noc(C)c1S(=O)(=O)N(C)C[C@@H]1OCCCC[C@H](C)Oc2ccc(NC(=O)Nc3ccccc3)cc2C(=O)N([C@@H](C)CO)C[C@H]1C`, the cytotoxicity call is “inactive”.
The value for `C[C@@H]1CN([C@H](C)CO)C(=O)c2cc(NS(=O)(=O)c3cccs3)ccc2O[C@@H](C)CCCCO[C@@H]1CN(C)CC1CCCCC1` was “inactive”; that for `C[C@@H]1CCCCO[C@H](CN(C)Cc2ccc(Cl)c(Cl)c2)[C@H](C)CN([C@@H](C)CO)C(=O)c2cc(NS(=O)(=O)c3ccc(Cl)cc3)ccc2O1` was “active”.
On to `C[C@@H]1CN([C@@H](C)CO)C(=O)c2cccc(NC(=O)CCCCCC(=O)Nc3ccccc3N)c2O[C@@H]1CN(C)Cc1ccc(Cl)c(Cl)c1`, for which the cytotoxicity call is “inactive”.
Next, `Cc1noc(C)c1S(=O)(=O)Nc1cccc2c1O[C@H](CN(C)C(=O)Nc1ccccc1)[C@H](C)CN([C@H](C)CO)C2=O`: “inactive”; `CC(C)NC(=O)Nc1ccc2c(c1)C(=O)N([C@@H](C)CO)C[C@@H](C)[C@@H](CN(C)Cc1ccccc1)OCCCC[C@@H](C)O2`: “inactive”.
The value for `COc1ccc(S(=O)(=O)Nc2ccc3c(c2)C(=O)N([C@H](C)CO)C[C@@H](C)[C@@H](CN(C)Cc2ccc(Cl)c(Cl)c2)O3)cc1` was “inactive”; that for `COC[C@H]1C[C@@H](c2nc(-c3ccc4c(c3)COc3cc5c(ccc6[nH]c([C@@H]7CC[C@H](C)N7C(=O)[C@@H](NC(=O)OC)C(C)C)nc65)cc3-4)c[nH]2)N(C(=O)[C@H](NC(=O)OC)c2ccccc2)C1` was “inactive”; that for `Cc1ccc(S(=O)(=O)NCC[C@@H]2CC[C@H](NS(=O)(=O)c3ccccc3Cl)[C@@H](CO)O2)cc1` was “inactive”.
Next, `Cc1noc(C)c1S(=O)(=O)Nc1ccc2c(c1)C(=O)N([C@H](C)CO)C[C@H](C)[C@@H](CN(C)C(=O)Nc1ccccc1)OCCCC[C@H](C)O2`: “inactive”; `COc1ccc(NC(=O)Nc2ccc3c(c2)C(=O)N([C@H](C)CO)C[C@H](C)[C@H](CN(C)S(=O)(=O)c2ccc(F)cc2)OCCCC[C@H](C)O3)cc1`: “inactive”.
In the case of `Cn1c(=O)c2c(nc(SCSc3nc4c(c(=O)n(C)c(=O)n4C)n3C)n2C)n(C)c1=O`, the cytotoxicity call is “inactive”.
For the compound `Cc1ccc(Nc2c(-c3ccccc3)nc3ccccn23)cc1`, the cytotoxicity call is “inactive”.
Next, `O=C(C[C@H]1CC[C@H]2[C@@H](COC[C@@H](O)CN2Cc2ccccc2F)O1)N[C@H]1CCN(Cc2ccccc2)C1`: “inactive”; `C[C@H](CO)N1C[C@H](C)[C@@H](CN(C)C(=O)NC2CCCCC2)OCCCC[C@H](C)Oc2ccc(NC(=O)Nc3ccc(C(F)(F)F)cc3)cc2C1=O`: “inactive”; `Cc1ccc(S(=O)(=O)Nc2ccc3c(c2)C(=O)N([C@H](C)CO)C[C@H](C)[C@H](CN(C)Cc2ccc(Cl)c(Cl)c2)OCCCC[C@H](C)O3)cc1`: “inactive”.
For the compound `C[C@H]1CN([C@@H](C)CO)C(=O)c2cc(NC(=O)Nc3ccc4c(c3)OCO4)ccc2O[C@H]1CN(C)Cc1ccc(-c2ccccc2)cc1`, the cytotoxicity call is “inactive”.
Next, `C[C@@H]1CCCCO[C@H](CN(C)Cc2ccc(Cl)c(Cl)c2)[C@@H](C)CN([C@H](C)CO)C(=O)c2cc(NS(=O)(=O)c3ccc(F)cc3)ccc2O1`: “inactive”; `Cc1ccc(S(=O)(=O)Nc2ccc3c(c2)C(=O)N([C@H](C)CO)C[C@@H](C)[C@H](CN(C)C(=O)NC(C)C)O3)cc1`: “inactive”.
Next, `N[C@@H](Cn1ccnc1)c1ccccc1`: “inactive”; `[N-]=[N+]=NCc1ccccc1C[C@@]1(C(=O)N2CCCCC2)N=C(c2ccc(OCCCO)cc2)O[C@@H]1c1ccccc1`: “inactive”.
Next, `COc1ccc(S(=O)(=O)N(C)C[C@H]2Oc3ccc(NS(C)(=O)=O)cc3CC(=O)N([C@@H](C)CO)C[C@@H]2C)cc1`: “inactive”.
Regarding `C[C@H]1CN([C@@H](C)CO)C(=O)c2cccc(NS(=O)(=O)c3cn(C)cn3)c2O[C@@H]1CN(C)CC1CC1`, the cytotoxicity call was “inactive”.
`O=C(C=Cc1ccc(O)cc1)c1ccc(O)cc1O`: the cytotoxicity call was “inactive”.
The value for `C[C@H]1CN([C@@H](C)CO)C(=O)c2cc(NC(=O)Nc3ccc(F)cc3)ccc2O[C@H]1CN(C)Cc1ccc(-c2ccccc2)cc1` was “inactive”.
The value for `CCc1nc2ccc(C(=O)Nc3cc(-c4ccccc4)ccc3OC)cn2c1N(C)C(=O)Cc1ccccc1` was “inactive”; that for `CC(=O)N(C)C[C@H]1Oc2cc(C#CCN(C)C)ccc2S(=O)(=O)N([C@@H](C)CO)C[C@@H]1C` was “inactive”; that for `C[C@@H]1CN([C@@H](C)CO)C(=O)c2cc(NC(=O)Nc3ccc(F)cc3)ccc2O[C@@H]1CN(C)Cc1ccc(C(F)(F)F)cc1` was “active”.
With `C[C@H](CO)N1C[C@H](C)[C@@H](CN(C)Cc2ccncc2)Oc2ccc(NC(=O)Nc3ccc(C(F)(F)F)cc3)cc2CC1=O`, the cytotoxicity call is “active”.
As for `C[C@H](CO)N1C[C@H](C)[C@@H](CN(C)C(=O)Nc2cccc3ccccc23)Oc2ccc(NS(=O)(=O)c3cccs3)cc2CC1=O`, the cytotoxicity call was “inactive”.
Consider `CCC1C(=O)OCC1Cc1cncn1C.O=[N+]([O-])O` (stereo unspecified), for which the cytotoxicity call was “inactive”.
The value for `C[C@@H]1CN([C@H](C)CO)C(=O)c2cc(NC(=O)Cc3ccccc3)ccc2O[C@@H](C)CCCCO[C@@H]1CN(C)Cc1ccncc1` was “inactive”.
The value for `Cc1ccc2nc(-c3ccc(NC(=O)C4CCC4)cc3)sc2c1` was “inactive”.
The value for `Cc1ccc(S(=O)(=O)Nc2ccc3c(c2)CC(=O)N([C@@H](C)CO)C[C@H](C)[C@@H](CN(C)S(C)(=O)=O)O3)cc1` was “inactive”; that for `C[C@@H]1CN([C@H](C)CO)C(=O)c2cc(NS(=O)(=O)c3ccc(F)cc3)ccc2O[C@@H]1CN(C)S(=O)(=O)c1ccccc1` was “inactive”; that for `C[C@@H]1CN([C@H](C)CO)C(=O)c2cccc(NC(=O)c3ccno3)c2O[C@H]1CN(C)S(=O)(=O)c1cccs1` was “inactive”.
With `CC(C)C[C@@H](NC(=O)CCN)C(=O)O`, the cytotoxicity call is “active”.
For the compound `CNC[C@@H]1Oc2ccc(NC(=O)CCN3CCOCC3)cc2CC(=O)N([C@@H](C)CO)C[C@H]1C`, the cytotoxicity call is “inactive”.
Next, `C[C@H]1CN([C@@H](C)CO)C(=O)c2cc(C#CC3(O)CCCC3)cnc2O[C@@H]1CN(C)S(=O)(=O)c1ccc(F)cc1`: “inactive”.
The value for `CCN(CC)CCNC(=O)c1c(C)[nH]c(/C=C2/C(=O)Nc3ccc(-c4csc(-c5ccccc5)n4)cc32)c1C` was “active”; that for `COc1ccc(NC(=O)Nc2ccc3c(c2)C(=O)N([C@H](C)CO)C[C@H](C)[C@@H](CN(C)C(=O)CCC(F)(F)F)OCCCC[C@@H](C)O3)cc1` was “inactive”; that for `COc1ccncc1-c1ccccc1CN(C(=O)c1ccc(-c2ccc(C#N)cc2)o1)c1ccc(N2CCNCC2)cc1` was “active”.
For `C[C@H]1CN([C@@H](C)CO)C(=O)c2cc(NS(=O)(=O)c3ccc(F)cc3)ccc2O[C@H]1CN(C)Cc1ccc(Oc2ccccc2)cc1`, the cytotoxicity call is “inactive”.
For the compound `CC(=O)N(C)CCc1ccc(C)[n+]([O-])c1`, the cytotoxicity call is “inactive”.
In the case of `C[C@H](CO)N1C[C@H](C)[C@@H](CN(C)C(=O)Nc2cccc3ccccc23)Oc2ccc(NS(=O)(=O)c3ccc(Cl)cc3)cc2CC1=O`, the cytotoxicity call is “inactive”.
The value for `C[C@@H]1CN([C@@H](C)CO)C(=O)c2c(c3ccccc3n2C)-c2ccccc2CO[C@@H]1CN(C)C(=O)c1cc(Cl)cc(Cl)c1` was “active”; that for `NS(=O)(=O)c1ccc(CCn2ccn(CC(=O)NCCC3=CCCCC3)c(=O)c2=O)cc1` was “inactive”; that for `O=C(N[C@H](NC(=S)Nc1ccc(F)c([N+](=O)[O-])c1)C(Cl)(Cl)Cl)C(c1ccccc1)c1ccccc1` was “active”.
For `COCCNC(=O)C[C@H]1CC[C@@H]2[C@H](COC[C@H](O)CN2S(=O)(=O)c2ccccc2C)O1`, the cytotoxicity call is “inactive”.
Take `COc1ccccc1C(=O)Nc1ccc2c(c1)C(=O)N(C)[C@H]1CC[C@H](CC(=O)NCc3ccc(Cl)c(Cl)c3)O[C@H]1CO2`: the cytotoxicity call is “active”.
The value for `C[C@@H]1CCCCO[C@@H](CN(C)Cc2ccc(Cl)c(Cl)c2)[C@H](C)CN([C@@H](C)CO)C(=O)c2cc(NC(=O)Nc3cccc4ccccc34)ccc2O1` was “inactive”; that for `O=C(N[C@@H](c1ccc(-c2ccccc2)cc1)c1cnccn1)C1CCN(CCOc2ccc(F)cc2)CC1` was “active”.
On to `COc1ccc(NC(=O)Nc2ccc3c(c2)C(=O)N([C@@H](C)CO)C[C@@H](C)[C@H](CN(C)CC2CCCCC2)OCCCC[C@H](C)O3)cc1`, for which the cytotoxicity call is “inactive”.
The value for `C[C@H]1CN([C@@H](C)CO)C(=O)c2cccc(NC(=O)Nc3ccccc3)c2O[C@@H]1CN(C)Cc1ccc(C(=O)Nc2ccccc2N)cc1` was “inactive”; that for `C[C@H]1CN([C@@H](C)CO)C(=O)c2cccc(NC(=O)Nc3ccccc3)c2O[C@@H]1CN(C)C(=O)Nc1ccc(C(F)(F)F)cc1` was “inactive”; that for `C[C@H]1CN([C@@H](C)CO)C(=O)c2cc(NC(=O)CCCCCC(=O)Nc3ccccc3N)ccc2O[C@H]1CN(C)Cc1ccc(Oc2ccccc2)cc1` was “inactive”.
As to `C[C@H]1CN([C@@H](C)CO)C(=O)CCCn2cc(nn2)CO[C@H]1CN(C)S(=O)(=O)c1ccc(-c2ccccc2)cc1`, the cytotoxicity call was “inactive”.
Next, `Cc1noc(C)c1NC(=O)Nc1ccc2c(c1)C(=O)N([C@H](C)CO)C[C@@H](C)[C@@H](CN(C)Cc1ccc(Cl)c(Cl)c1)OCCCC[C@H](C)O2`: “active”.
